# Of roughly 8,800 targets only a part is listed; those with a hit were picked by preference. About 0.5% of all pairs of compound and target were hits. Values without a mark were called inactive.
# What was measured:
# Assay in all cases: log2 fold change, soluble protein after heating vs DMSO (PISA); higher = thermal stabilisation; K562 lysate, 10 uM; active = over 0.2 and 3.5 SD of the protein, either way, in both replicates (recomputed)
# [1] = compound: C#Cc1cccc(Nc2ncnc3cc(OCCOC)c(OCCOC)cc23)c1 [erlotinib]
# Method in brief: (§1)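 A 30 min treatment with 10 μM compound was applied to crude K562 extract at 1 mg/mL protein in PBS pH 7.4 with 1 mM MgCl2. Heating for 3 min spanned 48°C-58°C, after which aliquots were pooled, adjusted to 0.5% NP-40 at 4°C and spun at 21,000xg for 90 min. TMTpro 16plex LC-MS/MS of the supernatant, with channel sums equalised, gave values recorded as log-two fold change in thermal stability against solvent controls, from duplicates.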
# [2] = compound: C/C(=N\NC(=O)C1=CC(=CC=C1)S(=O)(=O)N2CCOCC2)/C3=C(C=CC(=C3)Cl)O
# Method in brief: as §1
# [3] = compound: C1=CC(=CC=C1C2=NC3=C(N2)C=C(C=C3)C(=O)N)OC4=CC=C(C=C4)Cl
# Method in brief: as §1
# [4] = compound: C1=CC2=C(C=CC(=C2)/C=C\3/C(=O)NC(=NCC4=CC=CS4)S3)N=C1
# Method in brief: as §1
# [5] = compound: C1=CC2=NC=CN=C2C=C1/C=C/3\C(=O)NC(=O)S3
# Method in brief: as §1
# [6] = compound: C1=CC=C(C=C1)C2=NC(=C(N2)C3=CC=NC=C3)C4=CC(=C(C=C4)Cl)O
# Method in brief: as §1
# [7] = compound: C1=CC=C2C(=C1)C3=NNC4=CC=CC(=C43)C2=O
# Method in brief: as §1
# [8] = compound: C1CCN(C1)C(=O)NC2=CC=CC(=C2)NC3=NC=C(C(=N3)NCCC4=CN=CN4)Br
# Method in brief: as §1
# [9] = compound: C1CN(CCC1(CC2=CC=C(C=C2)Cl)N)C3=NC=NC4=C3C=CN4
# Method in brief: as §1
# [10] = compound: C1COCCN1CCN2C3=CC=CC=C3N=C2NC(=O)C4=CC(=CC=C4)[N+](=O)[O-] [IRAK-1-4 Inhibitor I]
# Method in brief: as §1
# [11] = compound: C=CC(=O)N1CCC[C@@H](n2nc(-c3ccc(Oc4ccccc4)cc3)c3c(N)ncnc32)C1 [ibrutinib]
# Method in brief: as §1
# [12] = compound: CC(=O)c1cnc2ccc(-c3cc(Cl)c(O)c(Cl)c3)nc2c1N[C@H]1CC[C@H](CN(C)C)CC1
# Method in brief: as §1
# [13] = compound: CC(C)(C)Cn1c(N)nc2ccc(-c3[nH]c(C(C)(C)C)nc3-c3ccc(F)cc3)nc21 [ralimetinib]
# Method in brief: as §1
# [14] = compound: CC(C)(O)CC(=O)NCCn1ccc2ncnc(Nc3ccc(Oc4cccc(C(F)(F)F)c4)c(Cl)c3)c21
# Method in brief: as §1
# [15] = compound: CC(C)C1=C2N=C(C=C(N2N=C1)NCC3=CC=CC=C3)NCCCCCCN
# Method in brief: as §1
# [16] = compound: CC1=C(C(CC(=O)N1)C2=CC=C(C=C2)C(F)(F)F)C(=O)NC3=C(C=C4C(=C3)C=NN4)F
# Method in brief: as §1
# [17] = compound: CC1=C(C2=C(C=C1)C(=O)C3=CC=CC=C3N2CCCN)C
# Method in brief: as §1
# [18] = compound: CC1=C(C=C(C=C1)NC(=O)C2=CC(=CC=C2)C(C)(C)C#N)NC3=CC4=C(C=C3)N=CN(C4=O)C
# Method in brief: as §1
# [19] = compound: CC1=C(C=C(C=C1)NC(=O)C2=CC(=CC=C2)N(C)C)NC(=O)C3=CC=C(C=C3)O
# Method in brief: as §1
# [20] = compound: CC1=CC=C(C=C1)SC2=C3C=C(SC3=CN=C2)C(=O)N
# Method in brief: as §1
# Chain of UniProt P49840 (P49840 whole entry, looked up): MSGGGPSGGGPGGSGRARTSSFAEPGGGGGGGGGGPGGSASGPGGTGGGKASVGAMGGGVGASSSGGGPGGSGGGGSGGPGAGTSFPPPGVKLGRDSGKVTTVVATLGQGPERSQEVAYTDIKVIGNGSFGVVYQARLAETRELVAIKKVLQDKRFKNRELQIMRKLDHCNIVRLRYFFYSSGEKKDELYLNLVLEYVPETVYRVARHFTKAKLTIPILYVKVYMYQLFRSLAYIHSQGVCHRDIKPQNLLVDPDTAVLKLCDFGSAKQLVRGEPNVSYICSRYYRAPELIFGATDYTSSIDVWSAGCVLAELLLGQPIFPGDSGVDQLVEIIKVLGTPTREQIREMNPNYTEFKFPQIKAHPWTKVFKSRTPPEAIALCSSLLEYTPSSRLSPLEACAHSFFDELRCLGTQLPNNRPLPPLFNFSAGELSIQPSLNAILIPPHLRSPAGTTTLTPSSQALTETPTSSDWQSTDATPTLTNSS
# Chain of UniProt P51617 (P51617 whole entry, looked up): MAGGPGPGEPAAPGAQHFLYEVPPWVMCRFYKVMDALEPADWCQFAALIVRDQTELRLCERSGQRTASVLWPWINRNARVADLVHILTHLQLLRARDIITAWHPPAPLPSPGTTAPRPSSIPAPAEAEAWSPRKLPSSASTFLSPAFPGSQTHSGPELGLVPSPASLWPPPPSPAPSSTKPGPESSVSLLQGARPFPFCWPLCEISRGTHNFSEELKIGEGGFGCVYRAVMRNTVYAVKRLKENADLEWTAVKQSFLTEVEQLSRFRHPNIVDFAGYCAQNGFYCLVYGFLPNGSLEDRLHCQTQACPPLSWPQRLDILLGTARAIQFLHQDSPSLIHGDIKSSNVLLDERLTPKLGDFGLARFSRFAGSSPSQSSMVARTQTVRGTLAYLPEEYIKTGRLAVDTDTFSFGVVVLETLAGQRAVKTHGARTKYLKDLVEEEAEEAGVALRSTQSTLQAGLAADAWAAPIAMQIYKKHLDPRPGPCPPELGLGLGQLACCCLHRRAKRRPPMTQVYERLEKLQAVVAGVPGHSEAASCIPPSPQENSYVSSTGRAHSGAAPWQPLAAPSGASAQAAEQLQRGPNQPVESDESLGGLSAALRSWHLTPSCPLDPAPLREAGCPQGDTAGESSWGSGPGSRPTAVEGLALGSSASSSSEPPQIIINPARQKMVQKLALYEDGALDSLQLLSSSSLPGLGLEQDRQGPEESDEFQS
# Chain of UniProt Q6AI08 (Q6AI08 whole entry, looked up): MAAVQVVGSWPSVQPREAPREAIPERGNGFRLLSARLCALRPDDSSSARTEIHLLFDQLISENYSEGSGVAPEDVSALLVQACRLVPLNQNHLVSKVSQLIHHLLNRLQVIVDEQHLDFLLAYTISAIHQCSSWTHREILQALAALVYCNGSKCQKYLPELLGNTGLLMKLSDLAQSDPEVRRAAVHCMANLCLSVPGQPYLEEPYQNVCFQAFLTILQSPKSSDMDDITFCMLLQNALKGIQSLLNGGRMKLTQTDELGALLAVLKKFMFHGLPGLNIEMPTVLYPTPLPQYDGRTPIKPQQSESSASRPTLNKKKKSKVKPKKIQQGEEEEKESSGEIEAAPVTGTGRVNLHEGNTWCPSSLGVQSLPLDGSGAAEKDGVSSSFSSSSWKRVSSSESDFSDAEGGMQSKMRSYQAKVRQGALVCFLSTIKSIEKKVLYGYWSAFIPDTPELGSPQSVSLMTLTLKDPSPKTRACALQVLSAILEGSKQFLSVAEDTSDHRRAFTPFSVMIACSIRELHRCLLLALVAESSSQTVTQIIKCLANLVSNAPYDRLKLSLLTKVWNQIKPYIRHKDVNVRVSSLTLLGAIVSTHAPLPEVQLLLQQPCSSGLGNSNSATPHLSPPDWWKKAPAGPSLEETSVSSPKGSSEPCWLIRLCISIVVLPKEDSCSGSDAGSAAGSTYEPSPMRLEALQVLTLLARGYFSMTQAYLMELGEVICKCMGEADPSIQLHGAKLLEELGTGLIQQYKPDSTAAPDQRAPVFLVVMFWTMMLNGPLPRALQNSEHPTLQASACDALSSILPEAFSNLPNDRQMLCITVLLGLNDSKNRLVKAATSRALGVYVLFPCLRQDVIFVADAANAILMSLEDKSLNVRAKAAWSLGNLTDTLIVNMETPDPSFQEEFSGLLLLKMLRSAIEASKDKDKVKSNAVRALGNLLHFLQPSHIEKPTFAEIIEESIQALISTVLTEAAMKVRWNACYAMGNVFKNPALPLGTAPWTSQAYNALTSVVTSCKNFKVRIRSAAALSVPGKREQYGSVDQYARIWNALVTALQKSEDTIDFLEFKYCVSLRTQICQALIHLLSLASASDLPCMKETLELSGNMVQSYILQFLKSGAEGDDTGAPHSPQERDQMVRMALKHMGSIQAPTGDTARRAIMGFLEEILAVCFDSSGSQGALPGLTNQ
# Chain of UniProt Q8IY47 (Q8IY47 whole entry, looked up): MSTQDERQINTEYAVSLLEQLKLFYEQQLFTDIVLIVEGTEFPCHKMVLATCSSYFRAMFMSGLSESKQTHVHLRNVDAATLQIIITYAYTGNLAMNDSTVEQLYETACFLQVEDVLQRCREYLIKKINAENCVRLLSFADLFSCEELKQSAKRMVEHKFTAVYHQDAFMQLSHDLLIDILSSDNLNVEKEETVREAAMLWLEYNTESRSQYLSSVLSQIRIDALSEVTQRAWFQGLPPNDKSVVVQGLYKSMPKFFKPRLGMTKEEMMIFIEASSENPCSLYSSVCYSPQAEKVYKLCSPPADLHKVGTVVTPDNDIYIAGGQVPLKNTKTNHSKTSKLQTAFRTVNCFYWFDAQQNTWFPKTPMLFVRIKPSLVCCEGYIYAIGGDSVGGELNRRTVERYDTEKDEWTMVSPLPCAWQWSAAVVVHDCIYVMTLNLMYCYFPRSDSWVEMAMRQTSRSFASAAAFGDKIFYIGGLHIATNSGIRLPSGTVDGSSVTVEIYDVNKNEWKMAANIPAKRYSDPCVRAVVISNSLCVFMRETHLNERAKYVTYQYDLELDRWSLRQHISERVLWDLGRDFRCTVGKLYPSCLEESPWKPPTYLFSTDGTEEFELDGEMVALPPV
# Chain of UniProt P32780 (P32780 whole entry, looked up): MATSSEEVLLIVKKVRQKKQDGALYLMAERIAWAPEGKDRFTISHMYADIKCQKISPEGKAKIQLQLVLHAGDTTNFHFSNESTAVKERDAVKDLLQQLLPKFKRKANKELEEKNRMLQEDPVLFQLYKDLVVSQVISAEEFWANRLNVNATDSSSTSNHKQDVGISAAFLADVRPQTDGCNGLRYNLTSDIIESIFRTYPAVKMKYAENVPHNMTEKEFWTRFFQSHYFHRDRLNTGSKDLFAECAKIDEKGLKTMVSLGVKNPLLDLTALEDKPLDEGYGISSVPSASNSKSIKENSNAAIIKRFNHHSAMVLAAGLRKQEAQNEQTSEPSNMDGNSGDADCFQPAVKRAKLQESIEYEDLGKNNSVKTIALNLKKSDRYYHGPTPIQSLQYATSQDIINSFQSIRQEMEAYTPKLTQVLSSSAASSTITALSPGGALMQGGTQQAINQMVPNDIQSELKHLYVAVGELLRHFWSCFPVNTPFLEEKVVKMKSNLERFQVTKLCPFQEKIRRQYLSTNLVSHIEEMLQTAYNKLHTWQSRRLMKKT
# Chain of UniProt O14979 (O14979 whole entry, looked up): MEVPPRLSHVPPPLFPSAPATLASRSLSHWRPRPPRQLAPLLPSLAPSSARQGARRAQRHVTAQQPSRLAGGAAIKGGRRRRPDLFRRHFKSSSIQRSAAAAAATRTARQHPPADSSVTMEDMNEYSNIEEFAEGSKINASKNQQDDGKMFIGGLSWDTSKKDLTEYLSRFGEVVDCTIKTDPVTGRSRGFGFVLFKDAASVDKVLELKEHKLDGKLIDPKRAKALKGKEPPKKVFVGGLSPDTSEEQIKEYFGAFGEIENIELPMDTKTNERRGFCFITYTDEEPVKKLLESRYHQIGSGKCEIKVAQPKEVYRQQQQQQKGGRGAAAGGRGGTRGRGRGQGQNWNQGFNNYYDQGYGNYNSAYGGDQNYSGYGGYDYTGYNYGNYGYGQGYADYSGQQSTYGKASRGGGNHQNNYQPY
# Chain of UniProt Q96AB3 (Q96AB3 whole entry, looked up): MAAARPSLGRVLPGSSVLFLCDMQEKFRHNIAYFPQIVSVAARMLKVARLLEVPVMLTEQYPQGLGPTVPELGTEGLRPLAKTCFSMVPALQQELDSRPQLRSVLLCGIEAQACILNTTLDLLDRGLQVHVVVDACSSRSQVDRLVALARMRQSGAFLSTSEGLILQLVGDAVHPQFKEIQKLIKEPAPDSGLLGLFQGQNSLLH
# Chain of UniProt Q9BX10 (Q9BX10 whole entry, looked up): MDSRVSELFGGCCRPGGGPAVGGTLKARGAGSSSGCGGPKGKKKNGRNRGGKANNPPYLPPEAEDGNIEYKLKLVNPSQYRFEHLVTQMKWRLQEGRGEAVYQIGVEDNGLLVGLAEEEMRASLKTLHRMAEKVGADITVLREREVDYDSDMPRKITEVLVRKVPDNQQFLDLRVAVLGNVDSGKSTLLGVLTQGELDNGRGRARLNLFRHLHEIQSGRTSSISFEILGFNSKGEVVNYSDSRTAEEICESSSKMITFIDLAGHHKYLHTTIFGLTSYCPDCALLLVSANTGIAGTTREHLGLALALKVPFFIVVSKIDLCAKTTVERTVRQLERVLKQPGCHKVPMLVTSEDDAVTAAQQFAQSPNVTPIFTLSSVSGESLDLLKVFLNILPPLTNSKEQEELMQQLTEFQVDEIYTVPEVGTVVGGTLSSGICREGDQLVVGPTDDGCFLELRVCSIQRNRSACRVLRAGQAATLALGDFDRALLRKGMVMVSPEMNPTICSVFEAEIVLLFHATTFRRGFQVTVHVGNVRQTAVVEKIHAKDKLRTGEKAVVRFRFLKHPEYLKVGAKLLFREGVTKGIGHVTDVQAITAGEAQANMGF
# Chain of UniProt Q6DN03 (Q6DN03 whole entry, looked up): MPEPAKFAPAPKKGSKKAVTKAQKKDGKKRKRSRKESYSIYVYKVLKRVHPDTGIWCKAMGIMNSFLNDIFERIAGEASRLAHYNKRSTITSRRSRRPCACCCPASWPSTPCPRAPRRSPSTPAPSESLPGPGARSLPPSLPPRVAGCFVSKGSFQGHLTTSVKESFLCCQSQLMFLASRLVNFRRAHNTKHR
Target,log2 fold change [1],log2 fold change [2],log2 fold change [3],log2 fold change [4],log2 fold change [5],log2 fold change [6],log2 fold change [7],log2 fold change [8],log2 fold change [9],log2 fold change [10],log2 fold change [11],log2 fold change [12],log2 fold change [13],log2 fold change [14],log2 fold change [15],log2 fold change [16],log2 fold change [17],log2 fold change [18],log2 fold change [19],log2 fold change [20]
GON4L (UniProt Q3T8J9),-0.003,0.016,0.061,-0.038,-0.074,0.053,0.057,0.026,-0.052,-0.039,0.026,0.022,0.029,-0.042,-0.04,-0.02,-0.017,0.01,0.002,-0.044
HIST2H2BC (UniProt Q6DN03),-0.036,0.144,0.001,0.006,0.061,0.007,-0.012,0.043,0.04,-0.028,0.003,-0.052,-0.013,0.003,-0.055,0.066,0.029,-0.001,0.032,0.031
HEATR6 (UniProt Q6AI08),-0.033,0.024,-0.002,0.022,0.085,-0.006,-0.026,-0.03,-0.007,-0.028,0.045,-0.036,0.064,-0.031,-0.051,0.033,-0.069,-0.004,0.083,-0.009
INPP4A (UniProt Q96PE3),0.002,0.007,0.017,-0.005,-0.023,0.099,0.069,-0.018,-0.051,0.066,-0.166,0.001,0.061,-0.013,-0.034,0.02,-0.086,0.022,-0.053,-0.025
KDM1A (UniProt O60341),-0.005,0.106,0.021,0,-0.006,-0.019,-0.071,-0.019,-0.009,-0.003,0.007,-0.011,0.018,-0.016,0.019,-0.004,0.003,-0.004,0.044,0.003
KBTBD2 (UniProt Q8IY47),-0.002,0.019,0.056,0,0.011,0.016,-0.079,-0.023,0.052,0.097,-0.005,-0.039,-0.113,-0.227,0,0.001,-0.036,0.116,0,-0.041
GSK3A (UniProt P49840),-0.029,-0.103,-0.034,0.069,0.066,0.295,0.182,0.163,0.018,-0.014,-0.01,0.146,0.022,-0.001,-0.045,-0.017,0.01,-0.109,-0.007,0.207
GTF2H1 (UniProt P32780),0.044,0.008,0.012,-0.032,-0.011,0.003,-0.013,0.029,-0.005,-0.019,0.023,0.023,0.026,0.003,-0.005,0.036,-0.022,0.001,0.054,0.015
GLYR1 (UniProt Q49A26),0.025,0.061,-0.018,0.021,0.041,0.029,-0.01,0.11,0.035,0.006,0.113,0.017,0.038,-0.15,0.033,0.07,-0.339 (active),0.126,0.106,0.032
INPPL1 (UniProt O15357),-0.01,-0.034,-0.018,-0.052,-0.006,-0.02,-0.051,-0.021,0.003,-0.034,0.012,0.02,0.049,-0.013,0.004,0.011,-0.005,-0.001,0.034,0.014
IMPDH2 (UniProt P12268),0.001,-0.009,-0.018,-0.018,-0.013,-0.028,-0.003,0.019,-0.003,0.011,0.049,-0.003,0.034,0.028,0.025,-0.034,0.019,0.017,-0.006,0.016
ISOC2 (UniProt Q96AB3),-0.018,0.003,0.001,-0.035,-0.006,-0.072,0.003,-0.007,-0.001,0.053,0.017,-0.021,0.056,0.024,0.014,-0.004,-0.131,0.054,0.041,0.035
IRAK1 (UniProt P51617),0.038,-0.054,-0.108,-0.015,0.028,0.039,0.117,0.023,-0.096,0.023,0.032,0.195,-0.024,-0.031,-0.018,-0.013,-0.028,-0.086,0.062,0
GTPBP2 (UniProt Q9BX10),-0.008,-0.051,-0.05,-0.002,-0.011,0.02,-0.032,-0.058,-0.017,0.023,0.008,-0.123,0.042,-0.035,0,0.004,-0.018,0,0.047,-0.032
INTS10 (UniProt Q9NVR2),0.008,0.056,-0.001,0.061,-0.044,0.026,-0.061,-0.006,0.044,-0.004,0.079,0.021,0.01,-0.02,-0.023,0.036,0,0.002,-0.014,0.036
HNRNPDL (UniProt O14979),-0.013,0.026,0.009,-0.008,0.024,0.038,0.008,0.006,0.014,-0.008,0,-0.692 (active),-0.027,0.014,-0.011,0.013,-0.016,0.111,-0.011,0
